# In PubChem BioAssay (NCI):
# Values joined by “and” are separate entries in the source; they are usually repeats but may differ in a detail not shown here. Equal entries are not always repeated. The panel holds about 83,000 compounds, 20% with a hit somewhere; the sample as a whole holds those more often.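 The test compound was applied at a single concentration to cells in 96-well plates for 48 hours, and percent growth was recorded.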 Values without a mark were called inactive. Active and inactive are the calls of the source. How the source made its calls: active means growth percent below 10; inactive means the rest.
# What was measured:
# Test in all cases: NCI-60 one-dose screen, 48 h (100 = growth as untreated, 0 = no growth, -100 = all killed)
# [1] = test system: HCT-15 colon
# [2] = test system: HT29 colon
# [3] = test system: SNB-75 CNS
# [4] = test system: SNB-19 CNS
# [5] = test system: U251 CNS
# [6] = test system: PC-3 prostate
# [7] = test system: SK-MEL-5 melanoma
# [8] = test system: UACC-62 melanoma
# [9] = test system: LOX IMVI melanoma
# [10] = test system: SK-MEL-28 melanoma
smiles,measurement,setting,value
COC(=O)c1nc(-c2ccc(C)cc2)oc1Sc1ccc(C)cc1,growth,[1]; 10 µM unless noted,86.8%
same,growth,[2]; 10 µM unless noted,102%
same,growth,[3]; 10 µM unless noted,79.3%
same,growth,[4]; 10 µM unless noted,101%
same,growth,[5]; 10 µM unless noted,94.3%
same,growth,[6]; 10 µM unless noted,78.4%
same,growth,[7]; 10 µM unless noted,105%
same,growth,[8]; 10 µM unless noted,76.9%
same,growth,[9]; 10 µM unless noted,93.5%
same,growth,[10]; 10 µM unless noted,106%
COc1ccc(C(=O)/C=C/c2ccc(OCc3ccc(Cl)cc3)cc2)cc1OC,growth,[1]; 10 µM,92.9%
same,growth,[1]; 100 µM,34.1%
same,growth,[2]; 10 µM,87.2%
same,growth,[2]; 100 µM,35.8%
same,growth,[3]; 10 µM,96.9%
same,growth,[3]; 100 µM,-26.3% (active)
same,growth,[4]; 10 µM,105%
same,growth,[4]; 100 µM,-47.3% (active)
same,growth,[5]; 10 µM,93.2%
same,growth,[5]; 100 µM,-90.3% (active)
same,growth,[6]; 10 µM,97.5%
same,growth,[6]; 100 µM,16.9%
same,growth,[7]; 10 µM,92.3%
same,growth,[7]; 100 µM,-10.4% (active)
same,growth,[8]; 10 µM,96.1%
same,growth,[8]; 100 µM,23.6%
same,growth,[9]; 10 µM,88.8%
same,growth,[9]; 100 µM,22.1%
same,growth,[10]; 10 µM,103%
same,growth,[10]; 100 µM,55.9%
C=C1CC[C@@H]2[C@](C)(COC(C)=O)[C@H](OC(C)=O)CC[C@@]2(C)[C@@H]1CC(Nc1ccc(S(=O)(=O)Nc2nccs2)cc1)C1=CCOC1=O (stereo not given in full),growth,[1]; 10 µM unless noted,-39.2% (active)
same,growth,[2]; 10 µM unless noted,-42.7% (active)
same,growth,[3]; 10 µM unless noted,28.3%
same,growth,[4]; 10 µM unless noted,49.1%
same,growth,[5]; 10 µM unless noted,4.21% (active)
same,growth,[6]; 10 µM unless noted,21.8%
same,growth,[7]; 10 µM unless noted,31.4%
same,growth,[8]; 10 µM unless noted,21.2%
same,growth,[9]; 10 µM unless noted,-88.3% (active)
same,growth,[10]; 10 µM unless noted,-16.3% (active)
COc1ccc(C/C(C)=C(\c2ccc(O)cc2)c2ccc(OCCCN(C)C)cc2)cc1,growth,[1]; 10 µM unless noted,89.7%
same,growth,[2]; 10 µM unless noted,77.6%
same,growth,[3]; 10 µM unless noted,84.1%
same,growth,[4]; 10 µM unless noted,100%
same,growth,[5]; 10 µM unless noted,80.5%
same,growth,[6]; 10 µM unless noted,83.4%
same,growth,[7]; 10 µM unless noted,98.4%
same,growth,[8]; 10 µM unless noted,108%
same,growth,[9]; 10 µM unless noted,88.9%
same,growth,[10]; 10 µM unless noted,112%
Nc1nc(N)c2c(n1)NC(c1cccc(Nc3ccnc4cc(C(F)(F)F)ccc34)c1)CC(c1ccc(F)cc1)=N2 (stereo not given),growth,[1]; 10 µM unless noted,21.3%
same,growth,[2]; 10 µM unless noted,12.5%
same,growth,[3]; 10 µM unless noted,47.1%
same,growth,[4]; 10 µM unless noted,61.3%
same,growth,[5]; 10 µM unless noted,33.6%
same,growth,[6]; 10 µM unless noted,34.4%
same,growth,[7]; 10 µM unless noted,30.4%
same,growth,[8]; 10 µM unless noted,71.4%
same,growth,[9]; 10 µM unless noted,40.5%
same,growth,[10]; 10 µM unless noted,79.2%
COc1ccc(Oc2nc(Nc3ccc(N4CCOCC4)cc3)ncc2NC(=O)c2cccc(C(F)(F)F)c2)cc1,growth,[1]; 10 µM unless noted,58.6%
same,growth,[2]; 10 µM unless noted,42.2%
same,growth,[3]; 10 µM unless noted,82.3%
same,growth,[4]; 10 µM unless noted,87.5%
same,growth,[5]; 10 µM unless noted,69.3%
same,growth,[6]; 10 µM unless noted,53.7%
same,growth,[7]; 10 µM unless noted,92.2%
same,growth,[8]; 10 µM unless noted,78.4%
same,growth,[9]; 10 µM unless noted,52.4%
same,growth,[10]; 10 µM unless noted,99.5%
CC(C)(C)CC(N)=O,growth,[1]; 10 µM unless noted,94.9%
same,growth,[2]; 10 µM unless noted,102%
same,growth,[3]; 10 µM unless noted,96.4%
same,growth,[4]; 10 µM unless noted,101%
same,growth,[5]; 10 µM unless noted,95.1%
same,growth,[6]; 10 µM unless noted,97.9%
same,growth,[7]; 10 µM unless noted,94.1%
same,growth,[8]; 10 µM,103%
same,growth,[8]; 100 µM,79.5% and 18.4%
same,growth,[9]; 10 µM unless noted,98.1%
same,growth,[10]; 10 µM unless noted,102%
O=C(Nc1ccccc1C(=O)N/N=C(\c1ccccc1)c1ccccn1)c1ccccc1,growth,[1]; 10 µM unless noted,25.7%
same,growth,[2]; 10 µM unless noted,22.1%
same,growth,[3]; 10 µM unless noted,64%
same,growth,[4]; 10 µM unless noted,27.9%
same,growth,[5]; 10 µM unless noted,10.8%
same,growth,[6]; 10 µM unless noted,43.7%
same,growth,[7]; 10 µM unless noted,-20.9% (active)
same,growth,[8]; 10 µM unless noted,-10.4% (active)
same,growth,[9]; 10 µM unless noted,14.5%
same,growth,[10]; 10 µM unless noted,31.9%
O=C(/C=C/c1ccccc1)c1cccs1,growth,[1]; 10 µM unless noted,95.1% and 95.5%
same,growth,[2]; 10 µM unless noted,99.8% and 90.7%
same,growth,[3]; 10 µM unless noted,102% and 97.3%
same,growth,[4]; 10 µM unless noted,93.6% and 104%
same,growth,[5]; 10 µM unless noted,80.8% and 85.9%
same,growth,[6]; 10 µM unless noted,90.8% and 103%
same,growth,[7]; 10 µM unless noted,101% and 100%
same,growth,[8]; 10 µM unless noted,92.9% and 99.6%
same,growth,[9]; 10 µM unless noted,82.1% and 64.5%
same,growth,[10]; 10 µM unless noted,111% and 105%
CN(C)CCNc1ncc(F)c(-c2cnc3cc(-c4cnn(C)c4)ccn23)n1,growth,[1]; 0.005 µM,99.2%
same,growth,[1]; 30 µM,31.2%
same,growth,[2]; 0.005 µM,99.7%
same,growth,[2]; 30 µM,42.8%
same,growth,[3]; 0.005 µM,100%
same,growth,[3]; 30 µM,50%
same,growth,[4]; 0.005 µM,97%
same,growth,[4]; 30 µM,73.4%
same,growth,[5]; 0.005 µM,96.3%
same,growth,[5]; 30 µM,75.9%
same,growth,[6]; 0.005 µM,103%
same,growth,[6]; 30 µM,44.9%
same,growth,[7]; 10 µM unless noted,101% [0.005 µM]
same,growth,[8]; 0.005 µM,98%
same,growth,[8]; 30 µM,82.7%
same,growth,[9]; 0.005 µM,98.6%
same,growth,[9]; 30 µM,19.9%
same,growth,[10]; 0.005 µM,105%
same,growth,[10]; 30 µM,96.7%
COc1ccc(S(=O)(=O)Nc2cc(Sc3cccc4cccnc34)c(O)c3ccccc23)cc1,growth,[1]; 10 µM unless noted,10.9%
same,growth,[2]; 10 µM unless noted,-37.8% (active)
same,growth,[3]; 10 µM unless noted,62.5%
same,growth,[4]; 10 µM unless noted,43%
same,growth,[5]; 10 µM unless noted,4.81% (active)
same,growth,[6]; 10 µM unless noted,26.3%
same,growth,[7]; 10 µM unless noted,-32.7% (active)
same,growth,[8]; 10 µM unless noted,-28.1% (active)
same,growth,[9]; 10 µM unless noted,-55.8% (active)
same,growth,[10]; 10 µM unless noted,-2.3% (active)
